# Sampled rows, rich in hits. Any-hit rate of the full collection: about 12%.
# JMJD2A Tudor inh – blocks the human JMJD2A Tudor domain; AlphaScreen JMJD2A-Tudor / H3K4me3 peptide binding; Potency, µM (doses to about 114 µM), for inactives: at the top dose activity change, negative = inhibition, usual class: inhibitors; 390,000 tested, 4.4% active; AID 504339; note: % is set by controls: 0 for no effect and ±100 for the full control effect; nearly all actives have a fitted effect of over 50% in size
# PLK1 PBD inh – inhibitors of human PLK1 polo-box domain binding. P53350. 360,000 tested, 2.8% active. Potency, µM, for inactives: max response, negative = inhibition, usual class: inhibitors. Plk1 PBD binding of FITC phosphopeptide, fluorescence polarization. AID 720504; note: series mostly up to about 57 µM; % is set by controls: 0 for no effect and ±100 for the full control effect; nearly all actives have a fitted effect of over 65% in size
# Target sequence (P53350 whole entry, looked up, the tested form may be a part): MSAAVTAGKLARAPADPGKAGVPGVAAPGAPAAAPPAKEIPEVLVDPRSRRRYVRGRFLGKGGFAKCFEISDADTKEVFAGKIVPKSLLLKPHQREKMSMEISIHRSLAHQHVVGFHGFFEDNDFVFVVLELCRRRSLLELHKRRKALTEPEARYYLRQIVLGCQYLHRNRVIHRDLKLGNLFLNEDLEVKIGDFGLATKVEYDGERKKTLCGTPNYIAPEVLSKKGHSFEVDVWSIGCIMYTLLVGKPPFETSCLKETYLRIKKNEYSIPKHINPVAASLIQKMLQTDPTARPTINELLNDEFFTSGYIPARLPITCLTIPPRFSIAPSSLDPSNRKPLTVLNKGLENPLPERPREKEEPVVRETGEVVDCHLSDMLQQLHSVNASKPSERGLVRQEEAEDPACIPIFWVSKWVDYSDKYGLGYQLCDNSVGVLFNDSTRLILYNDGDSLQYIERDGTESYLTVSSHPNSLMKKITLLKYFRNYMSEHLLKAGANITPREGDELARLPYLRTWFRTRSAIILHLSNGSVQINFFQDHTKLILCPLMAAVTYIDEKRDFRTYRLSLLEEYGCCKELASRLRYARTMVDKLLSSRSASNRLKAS
# G9a inh – inhibitors of human histone lysine methyltransferase G9a; AID 504332; G9a H3K9 monomethylation, AlphaScreen, 2 h; Potency, µM (top dose mostly 102 µM), for the others: at the top dose activity, negative = inhibition, usual class: inhibitors; Q96KQ7; 350,000 tested, 8.8% active; note: % is set by controls: 0 for no effect and ±100 for the full control effect; nearly all actives have a fitted effect of over 75% in size
#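 G9a (20 nM) preincubated 15 min RT with compounds, then 500 nM biotinylated H3K9 peptide and 20 uM SAM added; 2 h RT reaction. Monomethyl-H3K9 product detected by AlphaScreen with anti-H3K9me1 antibody, streptavidin donor and anti-rabbit IgG acceptor beads.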
# BAZ2B block – BAZ2B (human) inhibition; Q9UIF8; 360,000 tested, 4.4% active; AlphaScreen BAZ2B-H3K14Ac peptide displacement; Potency, µM (highest dose often 114 µM), without a hit: top-dose activity change, negative = inhibition, hits mostly inhibitors; note: % is set by controls: 0 for no effect and ±100 for the full control effect; nearly all actives have a fitted effect of over 60% in size
#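 Protein-peptide AlphaScreen: BAZ2B 50 nM, b-H3K14Ac 50 nM, 1x PBS pH 7.4 + 0.01% Tween-20. Preincubation 30 min RT; cpd 30 min RT (top 110 uM); beads 20 min RT, light-protected.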
# HP1b chromo inh – blocks HP1-beta chromodomain binding to methylated histone tails. AlphaScreen HP1-beta / biotin-H3K9me3 peptide binding. Potency, µM (top dose mostly 114 µM), for the others: at the top dose activity change, negative = inhibition, usual class: inhibitors. 390,000 tested, 0.56% active; note: nearly all actives have a fitted effect of over 70% in size
# Target sequence (P83916 whole entry, looked up): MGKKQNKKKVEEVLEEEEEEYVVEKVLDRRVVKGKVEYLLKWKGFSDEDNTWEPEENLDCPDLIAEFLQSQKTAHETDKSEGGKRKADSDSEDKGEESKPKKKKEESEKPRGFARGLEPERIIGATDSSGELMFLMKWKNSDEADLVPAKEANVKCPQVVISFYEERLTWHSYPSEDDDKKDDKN
#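 AlphaScreen: HP1-beta (50 nM) preformed 30 min with biotin-H3(1-18)K9me3 peptide (50 nM) in PBS pH 7.4, 0.01% Tween-20. Compound added for 30 min at RT, then streptavidin donor/nickel chelate acceptor beads (10 ug/mL) for 30 min.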
# Sfp PPTase inh – inhibitors of Bacillus subtilis Sfp phosphopantetheinyl transferase; Biochemical Sfp PPTase activity, qHTS; Potency, µM, without a hit: largest response in the series, negative = inhibition, usual class: inhibitors; Q9F4F7; 310,000 tested, 3.5% active; AID 1490;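 note: the enzyme is Sfp with the accession as filed and its product quenches rhodamine fluorescence; 0% = enzyme reaction without inhibitor and -100% = no enzyme wells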
#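 Buffer: 50 mM Hepes-Na pH 7.6, 10 mM MgCl2, 0.01% Nonidet P-40, 0.01% BSA. Enzyme 15 nM, pre-exposed to compound 15 min; substrates then added and fluorescence change tracked over 30 min.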
# TbPYK confirm – confirmation of Trypanosoma brucei pyruvate kinase inhibitors; shares compounds with PLK1 PBD inh; recombinant TbPYK, Kinase-Glo ATP luminescence; Potency, µM (highest dose often 76.9 µM), for the others: at the top dose activity change, negative = inhibition, usual class: inhibitors; 890 tested, 67% active; AID 720569; note: % is set by controls: 0 for no effect and ±100 for the full control effect; nearly all actives have a fitted effect of over 70% in size
# TbPYK ADP-Glo – TbPYK inhibition, orthogonal confirmation; 890 tested, 62% active; recombinant TbPYK, ADP-Glo luminescence, 60 min; shares compounds with PLK1 PBD inh; Potency, µM (highest dose often 76.9 µM), inactives show at the highest dose activity change, negative = inhibition, most hits filed as inhibitors; note: % is set by controls: 0 for no effect and ±100 for the full control effect; nearly all actives have a fitted effect of over 75% in size
# The depositor's hits bear a star; ? = inconclusive; . = no result given; [ ] = dose if it differs, or a comment. Calls come from the whole dose curve; as a rule, active = well fitted curve in the direction sought with a large enough effect; inconclusive = small, poorly fitted or top-dose-only effect, or another doubt; inactive = no such curve, though single readings can be large; an effect the other way counts as inactive or inconclusive. Potency is the fitted concentration of half-maximal effect.
SMILES,JMJD2A Tudor inh,PLK1 PBD inh,G9a inh,BAZ2B block,HP1b chromo inh,Sfp PPTase inh,TbPYK confirm,TbPYK ADP-Glo
Clc1nssc1=Nc1ccc(Br)cc1,25.1µM*,2.12µM*,3.16µM*,22.4µM*,31.6µM*,10µM*,8.91µM*,11.2µM*
COc1ccc(S(=O)(=O)N2CCCC(C(=O)Nc3cccnc3)C2)cc1Cl (stereo unspecified),?,2.67µM*,?,-35.7%,45.9%,-9.9%,-4.3%,-11.2%
COCCCN(C(=O)c1cc(Cl)nc2ccccc12)c1c(N)n(Cc2ccccc2)c(=O)[nH]c1=O,-16.6%,-8.6%,-33.0%,-3.0%,27.4%,.,.,.
CCOC(=O)c1c(NC(=O)/C=C/c2ccc(OCC)c(OC)c2)sc2c1CCC2,9.7%,.,28.5%[59 µM],0.4%,38.7%,.,.,.
Cc1[nH]c2ccc(Br)cc2c1CCNC(=O)c1cc2ccccc2oc1=O,-16.0%,.,-2.7%[59 µM],-8.5%,13.3%,.,.,.
Cc1ccc(-c2nc(N)s[n+]2-c2ccccc2)cc1,28.2µM*,3.77µM*,5.01µM*,50.5%,?,?,2.24µM*,6.31µM*
CC(C)=CC1C(CO)C1(C)C (stereo unspecified),.,.,.,.,.,10.5%,.,.
COc1ccc(Cc2nnc(SCC(=O)N(C)CC(=O)Nc3ccc(C)cc3)o2)cc1,-8.9%,-1.3%,-29.4%,5.2%,21.2%,.,.,.
O=C1S/C(=C/c2ccc(N3CCOCC3)o2)C(=O)N1Cc1c(F)cccc1Cl,-30.1%,42.6%,1.78µM*,4.5%,39.3%,4.47µM*,?,39.8µM*
COc1ccc(C(Nc2ccccn2)c2oc(CO)cc(=O)c2O)cc1 (stereo unspecified),8.91µM*,23.8µM*,1µM*,?,?,?,39.7%,16.4%
COc1ccccc1NC(=O)C(Sc1ccccc1)c1ccccc1 (stereo unspecified),54.1%,3.8%,89.6%,23.8%,117.4%,27.1%,.,.
Cc1nc(NC(=O)c2ccco2)sc1C(=O)O,-17.5%,-4.5%,12.3%[59 µM],4.6%,12.0%,11.0%,20µM*,-9.5%
O=C1CCCc2ccccc2N1Cc1ccc(Cl)cc1,-7.4%,0.1%,38.6%,8.6%,50.5%,6.6%,.,.
COCC(C)n1c(COc2ccccc2F)nnc1SCC(=O)Nc1oc(C)c2c(C)n[nH]c(=O)c12 (stereo unspecified),-11.7%,-19.5%,10µM*,-18.2%,42.9%,.,20µM*,17.8µM*
CCSc1cnn(-c2ccccc2)c(=O)c1SCC,-8.4%,4.1%,11.8%[59 µM],-3.3%,18.2%,8.5%,.,.
CC(Nc1ccc(N2CCOCC2)cc1)C(=O)N1c2ccccc2CC1C (stereo unspecified),?,-0.3%,.,35.5µM*,-11.9%,10µM*,3.16µM*,7.08µM*
CCCCC(=O)N(Cc1ccc2c(c1)OCO2)Cc1nc2ccccc2c(=O)[nH]1,31.6µM*,6.7µM*,-6.2%,-33.4%,-14.7%,-11.8%,7.4%,2.2%
COc1cc(/C=C2/C(=O)c3cccc([N+](=O)[O-])c3C2=O)c(Br)cc1O,17.8µM*,1.5µM*,10µM*,20µM*,25.1µM*,20µM*,25.1µM*,-17.3%
CC(C)OCCCNC(=O)CCCN1C(=O)CCn2nc(-c3cccn3C)cc21,-18.5%,.,-9.7%[59 µM],-19.6%,-0.8%[57 µM],.,.,.
CC[n+]1ccc(/C=C/c2ccc(N(C)C)cc2)c2ccccc21,22.4µM*,2.5%,.,10µM*,17.8µM*,?,22.4µM*,0.0%
CCc1ccccc1NC(=O)CSc1nnc(-c2cc(OC)c(OC)c(OC)c2)o1,-4.0%,.,-6.0%[59 µM],7.2%,37.6%,.,.,.
Cc1ccc(N(Cc2ccccc2)C(=O)c2cc(S(=O)(=O)N3CCOCC3)ccc2C)cc1,-25.5%,-0.9%,-10.7%[2.33 µM],-6.9%,11.2%,.,.,.
Cc1ccc(S(=O)(=O)NN=CC=CC=NNS(=O)(=O)c2ccc(C)cc2)cc1,.,?,.,.,.,.,31.6µM*,35.5µM*
CCOc1ccc(OCCC(=O)OCC(=O)N2CCN(c3ccc(OC)cc3)CC2)cc1,5.1%,2.8%,-44.5%,3.1%,14.6%,.,.,.
O=C1C2C(C(=O)N1Cc1ccco1)C1C=CC2C12CC2 (stereo unspecified),-7.1%,-13.6%,-0.9%[12.7 µM],-1.8%,21.3%,-1.2%,.,.
SMILES,JMJD2A Tudor inh,PLK1 PBD inh,G9a inh,BAZ2B block,HP1b chromo inh,Sfp PPTase inh,TbPYK confirm,TbPYK ADP-Glo
FC(F)(F)Oc1ccc(Nc2nc(N3CCOCC3)nc(N3CCOCC3)n2)cc1,17.8µM*,4.74µM*,.,?,32.3%,-1.0%,5.4%,-4.3%
O=C1C=C(O)c2cccc3cccc1c23,-32.9%,-16.6%,12.8%[0.501 µM],-1.6%,19.1%,-3.7%,.,.
O=C1S/C(=C\c2ccc(N3CCOCC3)o2)C(=O)N1Cc1c(F)cccc1Cl,?,55.5%,?,-36.4%,21.7%,2.82µM*,17.8µM*,14.1µM*
Cc1ccccc1NC(=O)c1sc2nc(N3CCOCC3)c3c(c2c1N)CCCC3,2.3%,?,-1.0%[0.0925 µM],13.7%,29.7%,?,?,3.98µM*
CCc1ccc(CNC(=O)c2nn(-c3ccc(C)cc3)c(=O)c3c2c2ccccc2n3C)cc1,?,.,-1.5%[59 µM],.,30.5%,.,.,.
CCOc1ccccc1NC(=O)CN1C(=O)C(=O)c2ccccc21,-15.1%,.,3.8%[59 µM],-12.2%,29.3%,.,.,.
Cc1ccc(N2CSC3=C(C#N)C(c4cccs4)CC(=O)N3C2)cc1 (stereo unspecified),31.6µM*,15µM*,1.41µM*,?,?,1.41µM*,2.51µM*,1.58µM*
CC(C)NCc1c(O)c(Br)cc2oc3c(c12)CCCC3,-35.4%,-8.7%,?,4.5%,7.6%,3.9%,.,.
CN1C(=CC=C2C=C(I)C(=O)C(I)=C2)C(C)(C)c2ccccc21,?,55.0%,.,?,?,89.1µM*,?,5.5%
CCc1ccccc1N(C)C(=O)C1CCCN(c2ncnc3c2nc2n3CCCCC2)C1 (stereo unspecified),-16.5%,.,-12.6%[59 µM],-11.8%,20.4%,.,.,.
CCOC(=O)c1ccc(N2CSC3=C(C#N)C(c4cccs4)CC(=O)N3C2)cc1 (stereo unspecified),28.2µM*,-22.2%,5.62µM*,44.7µM*,?,11.2µM*,?,?
O=C(O)CCCn1c(=S)[nH]c2c(sc3ccc([N+](=O)[O-])cc32)c1=O,17.8µM*,-15.2%,8.91µM*,?,32.2%,44.7µM*,7.94µM*,4.47µM*

# Screening results from PubChem.
